This test has as its system Trypanosoma brucei. Nature of the test: Trypanosoma brucei 72 hour study. On the set-up: scale not given: in the data most compounds retested in dose-response had high values. In kind it is functional, organism-based.

SMILES strings stand for the structures. Hit rate of the full screen: of about 66,000 compounds, about 960 (1.5%) showed an effect of 50% or more. The full list was thinned out, with strong results kept by preference.

Consider `CN(C)[C@@H]1CCN(S(=O)(=O)C2CC2)[C@H]1Cc1ccccc1.O=C(O)C(F)(F)F`, for which the “Percent Effect” value (30.3 µM, […]) is on record as -33.03%.
Same read-out and setting: the value for `O=C1CCNc2ncc(-c3ccccc3Cl)cc2CN1C1CC1` was 10.61%.
With `Cl.O=C(NCc1ccc(Cl)cc1)C1=NOC2(CCNC2)C1` (configuration not stated), the “Percent Effect” value (30 µM, 30.03 µM) is on record as 4.958%.
As for `Cc1ccc(NC(=O)Nc2c[nH]c(=O)[nH]c2=O)c(C)c1`, the “Percent Effect” value (30 µM, 30.03 µM) was -29.58%.
Take `Cc1cc(CN2CCC3(CC2)COC(COCC2CC2)C3)no1.O=C(O)C(F)(F)F` (configuration not stated): where the note is “30.3 µM, […]”, the “Percent Effect” value is recorded as 4.372%.
As to `Cc1cncc(CN2C[C@@H](O)[C@H](Oc3ccccc3)C2)c1`, under “30.3 µM, […]”, the “Percent Effect” value came out at 6.651%.
With `c1ccc(-c2cc(CN3C[C@@H]4CC[C@H](C3)N(CC3CC3)C4)on2)cc1`, where the note is “30 µM, 30.03 µM”, the “Percent Effect” value is given as -36.61%.
On the same count and under the same terms, the value for `c1ccc(-c2cc(CN3C[C@@H]4CC[C@H](C3)N(CC3CCC3)C4)on2)cc1` was 58.21%; that for `c1ccc(-c2nnc(CN3C[C@@H]4CC[C@H](C3)N(CC3CCC3)C4)o2)cc1` was -46.57%.
For the compound `O=C(O)C(F)(F)F.O=C(O)C(F)(F)F.O=C(c1n[nH]c2c1CN(C1CCOCC1)CC2)N1CCCC1`, the “Percent Effect” value (30.3 µM, […]) was -4.414%.
The same measure, in the same setting: the value for `CCOc1ccc(N(C)Cc2nnc(C)o2)cc1` was -136.8%; that for `CCOc1ccc(N(C)Cc2nc(C)c(C)o2)cc1` was 96.05%; that for `CCOc1ccc(N(C)Cc2nnc(C3CC3)o2)cc1` was -683%.
Same read-out and setting: then `CCn1ncc2c1C(COC)N(C(=O)CCc1ccccc1)CC2.O=C(O)C(F)(F)F` (configuration not stated), with -62.76%.
Turning to `COC[C@@]12CC[C@@H](N3CCOCC3)C[C@H]1CCN(c1ncccc1F)C2`, under “30.3 µM, […]”, the “Percent Effect” value is reported as 8.261%.
The same measure, in the same setting: the value for `COC[C@@]12CC[C@@H](N3CCOCC3)C[C@H]1CCN(c1ncccc1C)C2` was -4.564%.
As to `COC[C@@]12CC[C@@H](N3CCOCC3)C[C@H]1CCN(c1ncccc1Cl)C2`, the “Percent Effect” value (30 µM, 30.03 µM) is on record as 81.93%.
On to `Cl.Cl.O=C(CN1CCN(CC(O)C2CC2)CC1)NCc1ccccc1` (configuration not stated), for which the “Percent Effect” value (30.3 µM, […]) is given as -20.63%.
Same read-out and setting: then `Cn1ccc(CN2CCCC23CCN(Cc2cccc(F)c2)CC3)n1.O=C(O)C(F)(F)F.O=C(O)C(F)(F)F`, with -80.78%; and `CCc1cc(C(F)(F)F)c2c(C3CCN(C(=O)COC)CC3)noc2n1`, with 11.66%.
Same read-out and setting: then `O=C(N[C@@H]1CN(CCc2ccc(F)cc2)C[C@H]1O)c1cscn1`, with 8.587%; and `O=C(O)C(F)(F)F.O=C(O)C(F)(F)F.O=C(c1cccnc1)N1CCn2cc(CN3CCCC3)nc2C1`, with -57.28%.
In the case of `O=C(NCCCNc1ccc(C(F)(F)F)cn1)c1ccccc1`, the “Percent Effect” value (10 µM) was -30.72%.
As to `N#Cc1ccc(C(=O)NCCCNc2ccc(C(F)(F)F)cn2)cc1`, the “Percent Effect” value (30 µM, 30.03 µM) was 0.4176%.
On the same count and under the same terms, then `N#CC1(C(=O)NCCCNc2ccc(C(F)(F)F)cn2)CCCC1`, with 104.7%.
Consider `CCCN1C(=O)[C@H]2CC[C@@H]1CN(S(=O)(=O)c1cccc(Cl)c1)C2`, for which, under “30.3 µM, […]”, the “Percent Effect” value is reported as -12.81%.
On the same count and under the same terms, then `Cc1cccc(CN2CCc3onc(CO)c3C2)n1.O=C(O)C(F)(F)F`, with -52.13%.
For `O=C(O)C(F)(F)F.O=C(O)C(F)(F)F.c1cncc(OCc2noc3c2CN(Cc2ccsc2)CC3)c1`, the “Percent Effect” value (30 µM, 30.03 µM) was -15.24%.
Take `O=C(Nc1ccc(Cl)cc1)c1nn(C2CCS(=O)(=O)C2)c2c1CCCC2` (configuration not stated): the “Percent Effect” value (30 µM, 30.03 µM) is recorded as -43.99%.
Same read-out and setting: then `O=C(Nc1cccc(Cl)c1)c1nn(C2CCS(=O)(=O)C2)c2c1CCCC2` (configuration not stated), with 73.39%; and `O=C(Nc1ccccc1)c1nn(C2CCS(=O)(=O)C2)c2c1CCCC2` (configuration not stated), with 23.09%; and `Cc1[nH]c2ccc(CNc3cc(C(N)=O)ccn3)cc2c1C`, with 60.58%.
On the same count and under the same terms, the value for `COCC(C)NCc1ccc2[nH]c(C)c(C)c2c1` (configuration not stated) was 2.897%; that for `Cc1[nH]c2ccc(CNc3cc(C#N)ccn3)cc2c1C` was 39.43%.
Turning to `CSCC(C)NCc1ccc2[nH]c(C)c(C)c2c1` (configuration not stated), where the note is “30 µM, 30.03 µM”, the “Percent Effect” value was -11.75%.
Turning to `Cc1[nH]c2ccc(CNc3cc(C(=O)NC(C)C)ccn3)cc2c1C`, the “Percent Effect” value (30 µM, 30.03 µM) was determined as 50.33%.
In the case of `COC(=O)C(C)NCc1ccc2[nH]c(C)c(C)c2c1` (configuration not stated), the “Percent Effect” value (30 µM, 30.03 µM) is -35.15%.
In the case of `NC[C@H]1CC[C@H](C(NC(=O)CC2CCCCC2)c2ccccn2)CC1` (some centres not stated), the “Percent Effect” value (30.3 µM, […]) was -8.457%.
Still for that read-out and setting: then `COc1cnc(C2(O)CCN(C(=O)c3ccccn3)CC2)c(OC)n1`, with -9.61%.
On the same count and under the same terms, the value for `COc1c(CNCCNC(=O)c2cccc(C)c2)c(C)nn1C.Cl` was 0.1013%.
For the compound `O=C(NCC1CC1)[C@H]1C[C@@H]2CN(C(=O)NCc3ccccc3)C[C@H]1O2`, the “Percent Effect” value (30 µM, 30.03 µM) worked out at 46.62%.
On the same count and under the same terms, then `COc1cccc(-c2n[nH]cc2CNC2CCN(C(C)C)CC2)c1.Cl`, with -15.13%.
Same read-out and setting: then `COc1c(CNC2CCOc3ccccc32)c(C(C)C)nn1C` (configuration not stated), with 25.19%.
The same measure, in the same setting: the value for `CC(C)c1nn(C)c(Cl)c1CNC1CCOc2ccccc21.Cl` (configuration not stated) was 55.88%; that for `CC(C)c1nn(C)c(N(C)C)c1CNC1CCOc2ccccc21` (configuration not stated) was -51.78%.
As to `CN1CC(=O)N(c2cccc(F)c2)CC12CCN(CC1CCOCC1)C2.O=C(O)C(F)(F)F.O=C(O)C(F)(F)F` (configuration not stated), the “Percent Effect” value (30 µM, 30.03 µM) is on record as 9.991%.
For the compound `COc1ccc(C2=Nn3c(CN)nnc3-c3ccccc3C2)cc1`, under “30 µM, 30.03 µM”, the “Percent Effect” value is 2.28%.
Consider `COc1ncccc1C(=O)N1CCCC(n2ccnc2C)C1` (configuration not stated), for which, for the setting “30.3 µM, […]”, the “Percent Effect” value is given as -7.34%.
As for `O=C(NC1CCN(Cc2cccc3c2OCCO3)CC1)c1cccs1`, the “Percent Effect” value was determined as 10.83% (10 µM) and 7.019% (30.3 µM, […]).
In the case of `CC(C)C(=O)NC1CCN(Cc2cccc3c2OCCO3)CC1`, where the note is “30 µM, 30.03 µM”, the “Percent Effect” value is -15.03%.
Take `Cc1ccoc1C(=O)NC1CCN(Cc2cccc3ccccc23)CC1`: the “Percent Effect” value is given as -9.27% (10 µM) and 57.41% (30.3 µM, […]).
In the same order, the values of `Cc1ccoc1C(=O)NC1CCN(Cc2ccccc2C#N)CC1` are 15.78% and -0.9403%.
In the same order, the values of `Cc1ccc(C(=O)NC2CCN(Cc3cccc4c3OCCO4)CC2)s1` are -2.683% and 68.24%.
In the same order, the values of `Cc1ccoc1C(=O)NC1CCN(Cc2ccccc2F)CC1` are -23.23% and 4.829%.
`O=C(O)C(F)(F)F.O=C(c1ccc(F)cc1)N1CCC2(CCN(Cc3ccccn3)C2=O)C1` (configuration not stated): the “Percent Effect” value (30 µM, 30.03 µM) is -50.24%.
`Cc1csc2ncc(-c3ccnc(N4CCC[C@H](C(N)=O)C4)n3)c(=O)n12`: the “Percent Effect” value (30.3 µM, […]) was -8.345%.
Same read-out and setting: then `CCN(CC)Cc1cn2c(n1)CN(C1CCOC1)CC2.O=C(O)C(F)(F)F.O=C(O)C(F)(F)F` (configuration not stated), with -56.79%.

For the origin of these results see ChEMBL document CHEMBL3988442, “University of Dundee, Small-Polar-MMV Screening Library” (2021).
